Screens: PubChem BioAssay, several laboratories
The list is not random: actives were taken first. Their share in the collection is about 2.9%.
CRFBP-R2 agonist – agonists of human CRF-binding protein/CRF-R2 receptor complex. HEK293 CRF-R2/CRF-BP, calcium dye fluorescence (FLIPR); percent of saturating CRF peptide response. 350,000 compounds, 0.46% hits. AID 588473. activation, % at 13.2 µM;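 active = activation of at least 50%, plus an integration ratio under a set limit after plate pattern correction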;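 also: plate controls were neutral control wells without compound for no effect and CRF at EC100 for full effect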
MEKK3 PB1 HTS – modulators (inhibitors or enhancers) of MEK5 binding to human MEKK3 PB1 domain; Q99759; bead-based flow cytometry, Alexa488-MEK5 binding to MEKK3; actives lie on both sides; 0 = blocked by unlabeled MEK5, 100 = vehicle; binding response (% of control), % at 10 µM; 290,000 compounds, 1.4% hits;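 active = binding response more than 3 SD above or below the average of its plate-row segment, actives on both sides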;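 also: Alexa488 bead fluorescence after subtracting the streptavidin-only scavenger bead signal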
ABCB6 inh 2 – blocks the human ABCB6 transporter; K562-ABCB6 porphyrin accumulation, flow cytometry, 1 h; active compounds read low; fluorescence ratio to DMSO, % at 10 µM; Q9NP58; 360,000 compounds, 0.19% hits;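 active = fluorescence ratio to DMSO below 75%, the collection mean minus 3 SD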;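 also: signal is porphyrin accumulated inside mitochondria; 100% equals median channel fluorescence of DMSO control wells; lower ratio means ABCB6 inhibition with less porphyrin fluorescence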
Target sequence (Q9NP58 whole entry, looked up): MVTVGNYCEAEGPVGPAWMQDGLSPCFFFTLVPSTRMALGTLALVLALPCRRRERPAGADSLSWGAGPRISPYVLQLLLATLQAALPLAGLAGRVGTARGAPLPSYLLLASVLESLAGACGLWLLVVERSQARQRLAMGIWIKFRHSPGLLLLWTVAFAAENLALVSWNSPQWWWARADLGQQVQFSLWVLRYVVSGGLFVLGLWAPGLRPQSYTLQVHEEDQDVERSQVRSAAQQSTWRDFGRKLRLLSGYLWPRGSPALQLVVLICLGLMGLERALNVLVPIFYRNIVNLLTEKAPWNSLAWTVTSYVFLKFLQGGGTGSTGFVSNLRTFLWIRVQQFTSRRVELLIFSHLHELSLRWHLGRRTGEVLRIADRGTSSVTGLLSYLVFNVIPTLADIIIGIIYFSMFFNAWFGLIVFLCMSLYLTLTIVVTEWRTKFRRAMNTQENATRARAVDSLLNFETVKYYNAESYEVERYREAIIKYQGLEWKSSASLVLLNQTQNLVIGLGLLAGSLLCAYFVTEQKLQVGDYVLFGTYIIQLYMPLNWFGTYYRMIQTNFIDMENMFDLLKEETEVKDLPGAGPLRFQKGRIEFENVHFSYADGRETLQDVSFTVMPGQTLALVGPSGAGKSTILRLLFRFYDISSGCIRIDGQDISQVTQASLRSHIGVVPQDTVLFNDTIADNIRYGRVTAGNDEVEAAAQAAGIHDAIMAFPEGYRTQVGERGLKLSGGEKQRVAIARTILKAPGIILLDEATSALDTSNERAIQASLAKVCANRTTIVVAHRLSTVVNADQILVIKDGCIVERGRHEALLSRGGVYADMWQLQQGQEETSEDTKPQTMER
MEKK2 mut-MEK5 – signal of MEK5 binding to mutant human MEKK2 PB1 domain; bead flow cytometry, Alexa488-MEK5 binding to MEKK2 mutant; percent response, % at 10 µM; 290,000 compounds, 0.35% hits; in the data active = percent response above about 24%, passing the limit was not always enough
CRFR2-BP antag – CRF-BP/CRF-R2 complex antagonism; HEK293 CRF-R2/CRF-BP, CRF-induced calcium fluorescence; inhibition, % at 11.8 µM; 350,000 compounds, 0.59% hits; AID 588475;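 active = inhibition of the ligand-induced calcium signal above about 50% at the single tested concentration, limit read from the data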
MEKK2 WT-MEK5 – raises or lowers MEK5 binding to wildtype human MEKK2 PB1 domain | 290,000 compounds, 1.1% hits | AID 1531 | bead flow cytometry, Alexa488-MEK5 binding to MEKK2 WT; actives lie on both sides | binding response (% of control), % at 10 µM; in the data active = binding response below about 67% or above about 130%
MEKK2wt confirm – raises or lowers MEK5 binding to wildtype human MEKK2, retest | shares compounds with MEKK3 PB1 HTS | bead flow cytometry, Alexa488-MEK5 binding to MEKK2 WT; actives lie on both sides | binding response (% of control), % at 10 µM | 5,900 compounds, 2.4% hits | AID 1892; in the data active = binding response below about 16% or above about 210%; inactive = in between
MEKK2mut confirm – signal of MEK5 binding to mutant human MEKK2, retest; bead flow cytometry, Alexa488-MEK5 binding to MEKK2 mutant; 5,900 compounds, 2% hits; shares compounds with MEKK3 PB1 HTS; percent response, % at 10 µM; in the data active = percent response mostly above about 71%, no sharp cut-off; inactive = mostly below about 38%;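 also: higher means compound restores mutant binding toward wildtype level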
MEKK3-MEK5 inh – confirmation of inhibitors of MEK5 binding to human MEKK3; shares compounds with MEKK3 PB1 HTS; bead flow cytometry, Alexa488-MEK5 binding to MEKK3; active compounds read low; binding response (% of control), % at 10 µM; 5,900 compounds, 1.8% hits; AID 1894;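 active = binding response below 72% of control, or above a set upper limit, though filed actives all read lower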;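 also: 100% = DMSO only wells and 0% = binding blocked by excess unlabeled MEK5; lower values mean stronger disruption of MEK5 binding to MEKK3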
Starred values were filed as active, the others as inactive; nt = no result shown; ! = not active in a repeat; [ ] = another dose, or the depositor's remark.

SMILES	CRFBP-R2 agonist	MEKK3 PB1 HTS	ABCB6 inh 2	MEKK2 mut-MEK5	CRFR2-BP antag	MEKK2 WT-MEK5	MEKK2wt confirm	MEKK2mut confirm	MEKK3-MEK5 inh
O=C(NC1=NCCS1)c1cc(-c2cccc(Br)c2)nc2ccccc12	2	148*	95	11	-48	115	110	7	100
Cc1ccccc1OCC(=O)Nc1ccc(S(=O)(=O)Nc2ccccn2)cc1	1	136*	90	0	-17	109	96	1	100
COc1ccc(C)cc1NC(=O)c1cc(S(=O)(=O)N2CCOCC2)cn1C	11	99	98	4	-11	93	nt	nt	nt
CCCCCC1=CCC/C1=N\NC(=O)c1ccc2c(c1)OCO2	-4	103	98	0	-14	95	nt	nt	nt
CCc1ccc(NC(=O)CSc2nncn2-c2cccnc2)cc1	0	97	101	-3	-28	99	nt	nt	nt
Cc1csc(SCC(=O)Nc2nccs2)n1	0	nt	99	nt	-13	nt	nt	nt	nt
C=CCN(CC(=O)Nc1c(C)cccc1CC)C(=O)SCCC	-2	81*[inhibitor]	96	-9	3	95	98	-1	99
O=C(Nc1ccccc1Cl)C1CC(=O)N(Cc2ccco2)C1 (stereo not drawn)	0	nt	97	nt	4	nt	nt	nt	nt
CC(C)Cc1nnc(NC(=O)Nc2ccccc2)s1	2	95	101	-8	-30	86	nt	nt	nt
CCOc1c(C)cc(-c2ncccc2O)cc1C	-4	130*!	98	0	52*!	96	101	-7	99
NS(=O)(=O)c1ccc(CCNC(=O)C2CCN(S(=O)(=O)c3ccc(Br)s3)CC2)cc1	0	2.0*[inhibitor]	99	-46	7	3.0*[inhibitor]	104	4	103
COc1ccc(NC(=O)C[C@H]2C(=O)N(c3ccccc3)C[C@@H]2CSC)cc1	0	nt	100	nt	-9	nt	nt	nt	nt
O=C1c2ccccc2NC2(CCCCC2)N1N=C1CCCCC1	-1	75*[inhibitor]	91	-1	8	90	102	2	104
Cc1[nH]c(=S)c(C#N)c2c1CCCC2	1	101	98	-10	-14	103	nt	nt	nt
COc1ccc(-c2noc(-c3ccccc3C(=O)Nc3cccnc3)n2)cc1	-2	100	91	26*	8	98	102	3	107
CN1CCN(NC(=O)C2CC2)CC1	1	142*	95	0	14	104	106	-3	103
Cc1cc(N/N=C/c2ccc(N(C)C)cc2)c2ccccc2n1	-2	104	94	7	-6	100	nt	nt	nt
Clc1ccc(OCCCN2CCCC2)cc1Cl	5	131*	100	1	-7	107	115	5	104
Cn1cc(CNC(=O)c2sc3cccc(Cl)c3c2Cl)cn1	-1	131*	97	11	-1	102	96	2	101
COc1ccc([C@H]2CC(=O)C=C(c3cc(Br)ccc3OC)C2)cc1	2	nt	97	nt	-6	nt	nt	nt	nt
COc1cccc(N2C(=O)Nc3ccc(Br)cc3C2(O)C(=O)NCCCN(C)C)c1 (stereo not drawn)	0	102	98	3	0	107	nt	nt	nt
Cc1nc(-c2ccccn2)nc(SCC(=O)N2CCOCC2)c1Cl	-1	129*	93	29	2	114	102	-3	105
O=C(NC1(C(F)(F)F)NC(=O)N(C2CCCCC2)C1=O)C1CC1 (stereo not drawn)	-1	103	97	8	7	101	nt	nt	nt
C/C(=N\OC(=O)c1c(-c2ccccc2Cl)noc1C)c1ccncc1	-1	48*[inhibitor]	92	-16	-4	55	106	4	103
COc1ccc2c(c1)c(/C=N/Nc1nc3ccccc3[nH]1)c(C)n2C	1	103	92	51*	-16	164*	165	41	107
SMILES	CRFBP-R2 agonist	MEKK3 PB1 HTS	ABCB6 inh 2	MEKK2 mut-MEK5	CRFR2-BP antag	MEKK2 WT-MEK5	MEKK2wt confirm	MEKK2mut confirm	MEKK3-MEK5 inh
CCN1C(=O)/C(=C/C=C2\N(CC)c3cc(S(=O)(=O)N(C)C)ccc3N2c2ccccc2)SC1=S	73*	81	163	-4	-52	53*[inhibitor]	39	-22	76
O=C(/C=C/c1ccccc1Cl)N(Cc1ccccc1)C1CCS(=O)(=O)C1 (stereo not drawn)	-2	138*	101	0	-18	103	101	-2	100
Cc1cccc(N2CCN(C(=O)C3(S(=O)(=O)c4ccc(Cl)cc4)CC3)CC2)c1C	-2	98	98	-3	15	94	nt	nt	nt
COc1ccc(CCNC(=O)c2n[nH]c3ccccc23)cc1	-2	100	97	-5	1	95	nt	nt	nt
Cn1c(N)c(S(=O)(=O)N2CCN(c3cccc(Cl)c3)CC2)c(=O)n(C)c1=O	2	96	99	-4	9	98	nt	nt	nt
CCc1nn(C(CC)C(=O)NCCCN2CC(C)CC(C)C2)c(=O)c2cc3oc(C)cc3n12 (stereo not drawn)	-1	100	101	3	-7	103	nt	nt	nt
CCOc1ccc(N(CC(=O)NCc2ccco2)C(=O)CCC(=O)Nc2nccs2)cc1	0	100	100	-5	3	97	nt	nt	nt
CCN1CCN(CCCNC(=O)c2cc3c(s2)-c2ccccc2OC3)CC1	-1	102	100	3	15	111	nt	nt	nt
CCCCN1C(=O)CCC(C(=O)O)C1c1ccccc1 (stereo not drawn)	0	0.0*[inhibitor]	88	-17	-6	-1.0*[inhibitor]	91	-7	85
Cc1nc(NCc2ccc3c(c2)OCO3)c2oc3ccccc3c2n1	-1	70*[inhibitor]	99	-15	22	81	100	-1	98
CC(C)(O)C#Cc1ccc(CN2CCN(CCc3ccccc3)C(CCO)C2)s1 (stereo not drawn)	2	110	101	-2	10	109	nt	nt	nt
CN(c1ccccc1)S(=O)(=O)c1ccc(NC(=O)c2ccccc2)cc1	1	93	94	-1	-16	108	nt	nt	nt
O=C(Nc1ccccc1N1CCN(C(=O)c2ccccc2)CC1)c1ccc(Br)o1	2	101	103	4	10	99	nt	nt	nt
COc1ccccc1C1c2ccc3ccccc3c2Oc2ncn(CCN(C)C)c(=N)c21 (stereo not drawn)	4	115	98	32*	-31	153*	150	29	107
COC(=O)c1ccc(Oc2ccc(C(F)(F)F)cn2)cc1	-1	152*	105	7	6	129	103	-2	96
